ULK1 primary – inhibitors of human ULK1 kinase; O75385; AID 1259251; AlphaScreen Atg13 phosphorylation by ULK1, luminescence; 30,000 compounds, 1.9% hits; inhibition, % at 5.96 µM; in the data active = inhibition above about 43%;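 note: 0% = median of compound wells and 100% = no enzyme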
ASK1 inh – inhibitors of human ASK1 kinase; Q99683; AlphaScreen MKK6 phosphorylation by ASK1, luminescence; inhibition, % at 7.44 µM; 22,000 compounds, 0.99% hits; AID 1159602; in the data active = inhibition above about 35%;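 note: 0% = median of compound wells and 100% = no enzyme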
The depositor's hits bear a star; . = no result shown. The list is not random: actives were taken first. Their share in the collection is about 2.5%.

SMILES | ULK1 primary | ASK1 inh
Cl/C=C/C[N+]12CN3CN(CN(C3)C1)C2 | 0 | .
CCC(CO)NC(=O)[C@@H]1C=C2c3cccc4[nH]cc(c34)C[C@H]2N(C)C1 (some centres undefined) | 53* | .
Oc1ccc(Cl)cc1Cc1ccccc1 | -34 | .
CN(CCN(C)C(C)(C)C)C(=O)C(O)(c1ccccc1)c1ccccc1 | -8 | .
CN1C[C@H](C(=O)N[C@]2(C)O[C@@]3(O)C4CCCN4C(=O)[C@H](Cc4ccccc4)N3C2=O)C=C2c3cccc4[nH]cc(c34)C[C@H]21 (some centres undefined) | 23 | .
[Tl+] | -2 | .
COc1ccc(-c2ccc(C=C3C(=O)NC(=S)NC3=O)o2)cc1Cl | 32 | .
CC12CCC(=O)C=C1CCC1C2CCC2(C)C(C(=O)O)CCC12 (centres undefined) | 1 | .
C1CN1c1nc(N2CC2)nc(N2CC2)n1 | 10 | .
Nc1nc(/N=C/c2ccc(N(CCCl)CCCl)cc2)n[nH]1 | -6 | .
O=[N+]([O-])c1ccc(NCCCCNc2ccc([N+](=O)[O-])c3cccnc23)c2ncccc12 | -6 | .
CN(C)[C@@H]1C(=O)C(C(N)=O)=C(O)[C@@]2(O)C(=O)C3=C(O)c4c(O)cccc4[C@@](C)(O)[C@H]3[C@H](O)[C@@H]12 | 51* | .
CC[n+]1c(-c2ccccc2)c2cc(N)ccc2c2ccc(N)cc21 | 62* | .
Oc1cc(Cl)ccc1Oc1ccc(Cl)cc1Cl | 44* | .
NCCc1cc(O)c(O)cc1O | 91* | .
CCC(Br)(CC)C(=O)NC(N)=O | 82* | .
O=C(Nc1ccc2[nH]ncc2c1)C1CN(Cc2ccccc2)CC1c1ccccc1Cl (centres undefined) (tested in a mixture with another compound) | -22 | 10
COc1ccc(/C=C2/C(=N\O)C3CCN2CC3)cc1 | -7 | .

Source: PubChem BioAssay
